In PubChem BioAssay (EPA / NIEHS):
The source made the active and inactive calls. Rule for the calls: active = hit-call score of the fitted dose curve at least 0.9, where 1 is the maximum; inactive = score below 0.9.

Tests used:
[1] = read-out: Thrombomodulin, THBD (gene 7056); assay: BSK_CASM3C_Thrombomodulin: BioMAP Diversity Plus: CASM3C Assay for Thrombomodulin Biomarker Activity (AID 2283051); conditions: primary human coronary artery smooth muscle cells; actives raise or lower the signal;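 note: thrombomodulin protein level measured by ELISA 24 h after dosing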
[2] = read-out: Tissue Factor, F3 (gene 2152); assay: BSK_CASM3C_TissueFactor: BioMAP Diversity Plus: CASM3C Assay for Tissue Factor Biomarker Activity (AID 2283052); conditions: primary human coronary artery smooth muscle cells; actives raise or lower the signal;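 note: cell surface tissue factor protein level read by ELISA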
[3] = read-out: Interferon-gamma inducible Protein 10 (IP10), CXCL10 (gene 3627); assay: BSK_hDFCGF_IP10: BioMAP Diversity Plus: hDFCGF Assay for Interferon-gamma inducible Protein 10 (IP10) Biomarker Activity (AID 2283053); conditions: primary human foreskin fibroblasts; actives raise or lower the signal
In short: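 Cells: human dermal foreskin fibroblasts. Exposure: 24 h post-dosing. Detection: IP-10 ELISA, with values expressed against DMSO controls and fitted in both directions.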

[4] = read-out: Urokinase-type plasminogen activator receptor (uPAR), PLAUR (gene 5329); assay: BSK_CASM3C_uPAR: BioMAP Diversity Plus: CASM3C Assay for Urokinase-type plasminogen activator receptor (uPAR) Biomarker Activity (AID 2283054); conditions: primary human coronary artery smooth muscle cells; actives raise or lower the signal;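 note: cell-surface uPAR protein level quantified by ELISA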
[5] = read-out: Vascular cell adhesion molecule 1 (VCAM1), VCAM1 (gene 7412); assay: BSK_CASM3C_VCAM1: BioMAP Diversity Plus: CASM3C Assay for Vascular cell adhesion molecule 1 (VCAM1) Biomarker Activity (AID 2283055); conditions: primary human coronary artery smooth muscle cells; actives raise or lower the signal;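 note: VCAM-1 protein level quantified by ELISA on the cells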
[6] = read-out: Collagen III, COL3A1 (gene 1281); assay: BSK_hDFCGF_CollagenIII: BioMAP Diversity Plus: hDFCGF Assay for Collagen III Biomarker Activity (AID 2283056); conditions: primary human foreskin fibroblasts; actives raise or lower the signal
In short: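 ELISA read-out of collagen III from human skin fibroblast cultures sampled 24 h post-dosing. Values were derived by bidirectional fitting relative to the DMSO vehicle control.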

[7] = read-out: Epidermal growth factor receptor (EGFR), EGFR (gene 1956); assay: BSK_hDFCGF_EGFR: BioMAP Diversity Plus: hDFCGF Assay for Epidermal growth factor receptor (EGFR) Biomarker Activity (AID 2283057); conditions: primary human foreskin fibroblasts; actives raise or lower the signal
In short: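 Dosing human primary skin fibroblasts, then measuring surface EGFR by ELISA at 24 h, gives the endpoint; gains and losses relative to DMSO were fitted in both directions.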

[8] = read-out: Interleukin-8 (IL8), CXCL8 (gene 3576); assay: BSK_hDFCGF_IL8: BioMAP Diversity Plus: hDFCGF Assay for Interleukin-8 (IL8) Biomarker Activity (AID 2283058); conditions: primary human foreskin fibroblasts; actives raise or lower the signal
In short: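 Cells used are human skin primary fibroblasts. Chemical is added, cultures run 24 h, then IL-8 is quantified by ELISA, and gain or loss versus DMSO control is fitted in both directions.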

[9] = BSK_hDFCGF_Proliferation: Cell Proliferation Assessment in the BioMAP Diversity Plus: hDFCGF Assay (AID 2283059); conditions: primary human foreskin fibroblasts;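 note: curves fitted for both rise and fall of signal versus DMSO baseline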
In short: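 Sub-confluent human foreskin fibroblast cultures receive test chemical […]. Relative cell number is quantified by sulforhodamine B staining (0.1%, after 10% TCA fixation) at 560 nm, with bidirectional fitting referenced to DMSO.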

[10] = read-out: Macrophage colony-stimulating factor (MCSF), CSF1 (gene 1435); assay: BSK_hDFCGF_MCSF: BioMAP Diversity Plus: hDFCGF Assay for Macrophage colony-stimulating factor (MCSF) Biomarker Activity (AID 2283060); conditions: primary human foreskin fibroblasts; actives raise or lower the signal
In short: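 Primary human foreskin fibroblasts dosed with chemical; 24 h later, M-CSF quantified by ELISA; curves fitted in both directions vs DMSO negative control.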

[11] = read-out: TIMP metallopeptidase inhibitor 1 (TIMP1), TIMP1 (gene 7076); assay: BSK_hDFCGF_TIMP1: BioMAP Diversity Plus: hDFCGF Assay for TIMP metallopeptidase inhibitor 1 (TIMP1) Biomarker Activity (AID 2283062); conditions: primary human foreskin fibroblasts; actives raise or lower the signal
In short: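 Human skin fibroblasts (primary), hDFCGF system; compound exposure 24 h; TIMP-1 by ELISA; bidirectional fit vs DMSO negative control; overt cytotoxicity by SRB in parallel wells.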

[12] = read-out: Monokine induced gamma interferon (MIG), CXCL9 (gene 4283); assay: BSK_hDFCGF_MIG: BioMAP Diversity Plus: hDFCGF Assay for Monokine induced gamma interferon (MIG) Biomarker Activity (AID 2283063); conditions: primary human foreskin fibroblasts; actives raise or lower the signal
In short: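 Chemicals were added to primary human foreskin fibroblast cultures, which were sampled 24 h later. MIG levels were then quantified by ELISA and responses fitted in both directions relative to DMSO.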

[13] = read-out: Matrix Metallopeptidase 1 (MMP1), MMP1 (gene 4312); assay: BSK_hDFCGF_MMP1: BioMAP Diversity Plus: hDFCGF Assay for Matrix Metallopeptidase 1 (MMP1) Biomarker Activity (AID 2283064); conditions: primary human foreskin fibroblasts; actives raise or lower the signal
In short: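 Human foreskin fibroblasts exposed to chemical for 24 h; MMP1 detected by ELISA, with DMSO as baseline for bidirectional fitting.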

[14] = read-out: Vascular cell adhesion molecule 1 (VCAM1), VCAM1 (gene 7412); assay: BSK_hDFCGF_VCAM1: BioMAP Diversity Plus: hDFCGF Assay for Vascular cell adhesion molecule 1 (VCAM1) Biomarker Activity (AID 2283065); conditions: primary human foreskin fibroblasts; actives raise or lower the signal;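 for AC50: VCAM-1 protein level quantified by ELISA after 24 h chemical exposure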
In short: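 Human foreskin fibroblast primary cells, chemical exposure 24 h; VCAM-1 by ELISA; bidirectional fit, DMSO = negative control/baseline.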

[15] = read-out: Plasminogen activator inhibitor-1 (PAI1), SERPINE1 (gene 5054); assay: BSK_hDFCGF_PAI1: BioMAP Diversity Plus: hDFCGF Assay for Plasminogen activator inhibitor-1 (PAI1) Biomarker Activity (AID 2283066); conditions: primary human foreskin fibroblasts; actives raise or lower the signal
In short: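 Fibroblasts from human foreskin were treated with test chemical. After 24 h, PAI-1 was measured by ELISA. Activity was fitted in both directions relative to DMSO.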

[16] = read-out: Intercellular Adhesion Molecule 1 (ICAM1), ICAM1 (gene 3383); assay: BSK_KF3CT_ICAM1: BioMAP Diversity Plus: KF3CT Assay for Intercellular Adhesion Molecule 1 (ICAM1) Biomarker Activity (AID 2283067); conditions: primary human keratinocytes with fibroblasts; actives raise or lower the signal
In short: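 ICAM-1 levels are measured by ELISA 24 h after dosing a primary human co-culture of keratinocytes and foreskin fibroblasts. Activity in either direction is fitted relative to DMSO vehicle.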

[17] = read-out: Interferon-gamma inducible Protein 10 (IP10), CXCL10 (gene 3627); assay: BSK_KF3CT_IP10: BioMAP Diversity Plus: KF3CT Assay for Interferon-gamma inducible Protein 10 (IP10) Biomarker Activity (AID 2283068); conditions: primary human keratinocytes with fibroblasts; actives raise or lower the signal
In short: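 ELISA read-out of IP-10 after 24 h chemical dosing of human skin primary co-culture (keratinocytes, foreskin fibroblasts). Gain or loss of signal relative to DMSO, bidirectional curve fit.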

[18] = BSK_KF3CT_SRB: Viability Assessment in the BioMAP Diversity Plus: KF3CT Assay (AID 2283069); conditions: primary human keratinocytes with fibroblasts;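 note: read 24 h after compound addition; fitted for both signal gain and loss against DMSO baseline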
In short: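 Overt cytotoxicity is assessed as total protein by sulforhodamine B staining in parallel human skin co-cultures at 24 h after dosing. DMSO serves as negative control and baseline.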

[19] = read-out: Interleukin-1 alpha (IL1a), IL1A (gene 3552); assay: BSK_KF3CT_IL1a: BioMAP Diversity Plus: KF3CT Assay for Interleukin-1 alpha (IL1a) Biomarker Activity (AID 2283070); conditions: primary human keratinocytes with fibroblasts; actives raise or lower the signal
In short: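 Readout is IL-1a level by ELISA, compared bidirectionally with DMSO as baseline. Cells: human keratinocytes co-cultured with foreskin fibroblasts, harvested 24 h post-dose.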

[20] = BSK_hDFCGF_SRB: Viability Assessment in the BioMAP Diversity Plus: hDFCGF Assay (AID 2283061); conditions: primary human foreskin fibroblasts;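 note: cells exposed to compound for 24 h before the read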
In short: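 Readout is SRB absorbance at 560 nm, reflecting total protein in parallel cultures of human foreskin fibroblasts harvested 24 h after chemical dosing. Activity was fitted bidirectionally relative to DMSO.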

Measured: AC50

O=C(O)c1ccccc1-n1cc(C(=O)O)c(=O)c2cc(Nc3c(F)cc(F)cc3Cl)c(Cl)cc21
not listed: [20]
inactive: all other assays above

CC(=O)N1CCN(c2ccc(OC[C@H]3CO[C@](Cn4ccnc4)(c4ccc(Cl)cc4Cl)O3)cc2)CC1
inactive: [1] | [2] | [4] | [5] | [7]
active: [3] 33.3 µM | [6] 14 µM | [8] 33.5 µM | [9] 20 µM | [11] 35.4 µM | [12] 36.9 µM | [13] 32.6 µM | [14] 35.5 µM | [15] 34.2 µM | [16] 30.9 µM | [17] 34.5 µM | [18] 26.6 µM | [19] 33.6 µM

CCO[Si](CCCNC(N)=O)(OCC)OCC
not listed: [19] | [20]
inactive: all other assays above

CCCC(=O)OCCC(C)C
not listed: [20]
inactive: all other assays above

C[C@]12CC[C@@H]3c4ccc(O)cc4CC[C@H]3[C@@H]1CC[C@H]2O
active: [5] 16 µM | [6] 12 µM | [14] 15.4 µM
not listed: [19] | [20]
inactive: all other assays above

CCN(Cc1cccc(S(=O)(=O)O)c1)c1ccc(C(=C2C=CC(=[N+](CC)Cc3cccc(S(=O)(=O)O)c3)C=C2)c2ccccc2S(=O)(=O)[O-])cc1
active: [3] 18.8 µM
not listed: [20]
inactive: all other assays above

O=c1c(-c2ccc(O)cc2)coc2cc(O)cc(O)c12
active: [3] 20 µM | [4] 29.6 µM | [5] 25.7 µM | [9] 11.7 µM | [20] 14.3 µM | [13] 15.1 µM | [15] 20 µM
not listed: [1] | [7]
inactive: all other assays above

CCCCCCCCCC(=O)O
not listed: [19] | [20]
inactive: all other assays above

CCCCCCCCN(C)CCCCCCCC
not listed: [19] | [20]
inactive: all other assays above

CC(C)(C)c1csc(-c2cc3cc(OCc4ccccc4CC(=O)O)ccc3o2)n1
inactive: [1] | [2] | [4] | [7]
active: [3] 10.2 µM | [5] 15.4 µM | [6] 3.19 µM | [8] 18.4 µM | [9] 9.8 µM | [10] 13 µM | [11] 15.5 µM | [12] 15.2 µM | [13] 14.5 µM | [14] 10.1 µM | [15] 11.3 µM | [16] 24.3 µM | [17] 9.6 µM | [18] 12.6 µM

CCCCCCCCOC(=O)c1cc(O)c(O)c(O)c1
inactive: [2] | [7]
active: [1] 0.282 µM | [3] 12.7 µM | [4] 34.2 µM | [5] 28.2 µM | [6] 14 µM | [8] 33.2 µM | [9] 4.32 µM | [10] 27.8 µM | [11] 37.8 µM | [12] 19.7 µM | [13] 37.6 µM | [14] 7.8 µM | [15] 15.2 µM | [16] 29.2 µM | [17] 12.3 µM | [18] 15.3 µM

Cc1cn([C@H]2C[C@H](N=[N+]=[N-])[C@@H](CO)O2)c(=O)[nH]c1=O
not listed: [7] | [20]
inactive: all other assays above

OCCO
active: [9] 20.1 µM
not listed: [20]
inactive: all other assays above
